For 30 sequences, sensor-assay potency score (higher = more potent) results are on record in the OligoGym collection.

Among the targets are TNKS; TNK1; TNKS2; TNP2; TNPO2.
What all share (test): pooled miR-30 sensor sort-seq; sequence = guide strand
Common to all, as to details: shRNA
Note: reference of the scale not given here.

Regarding TTTTGCTGAAGGATCTGCCAGG, the sensor-assay potency score (higher = more potent) with TNKS is -0.435. Sequence TTGCCTTCTTTCTGTCTCCATC displayed a sensor-assay potency score (higher = more potent) in the experiment with TNK1 of -1.2. Consider TAGTTTCTTGTTACAAACCTTC, for which, in the experiment with TNKS2, the sensor-assay potency score (higher = more potent) was -0.305. For the sequence TACAAAGTCGAAGTGCTCTGGC, the sensor-assay potency score (higher = more potent) in the experiment with TNK1 was found to be 0.534. In the experiment with TNP2, AAGTTCTTTCTGTTCTTGGGGC registered a sensor-assay potency score (higher = more potent) of -0.319. In turn, TTCCACTTGAACTAACTACTGA showed a sensor-assay potency score (higher = more potent) in the experiment with TNKS2 of 0.487. Turning to TACTCTACAACAGACACGCGGT, in the experiment with TNKS, the sensor-assay potency score (higher = more potent) is -0.0381. With TTTAATTGCAGCTTCATGGAGA, the sensor-assay potency score (higher = more potent) in the experiment with TNKS2 stood at 0.599. In the experiment with TNP2, TTGGTTTTGTACACCTGCTGGA yielded a sensor-assay potency score (higher = more potent) of 0.278.

For TGGTTTTGTACACCTGCTGGAT, the sensor-assay potency score (higher = more potent) in the experiment with TNP2 is -0.833.

In turn, TTGTACACCTGCTGGATCCTCT displayed a sensor-assay potency score (higher = more potent) in the experiment with TNP2 of -0.394. Take TTACTCTGTTATATCCTGCTGC: the sensor-assay potency score (higher = more potent) in the experiment with TNKS2 came to 0.643.

In turn, TTTCTTGTTACAAACCTTCTGA returned a sensor-assay potency score (higher = more potent) in the experiment with TNKS2 of 0.0757. In the case of TAACTTTAGCTAAGTCTGCTTC, in the experiment with TNKS, the sensor-assay potency score (higher = more potent) is -0.439.

With TTTCTGTTCTTGGGGCAGCGGC, in the experiment with TNP2, the sensor-assay potency score (higher = more potent) is -1.14. Regarding TAAATTTCCATAAATCAGCTAC, the sensor-assay potency score (higher = more potent) in the experiment with TNKS2 came to 0.246. In the experiment with TNKS, TATAGGTGTACTCTCACTCAGA registered a sensor-assay potency score (higher = more potent) of -0.676. Still for that read-out and setting: the figure for TTCTCGAATAGTACTTTGCATC is -0.948. TTGCCTTCCAAGTTCTTTCTGT displayed a sensor-assay potency score (higher = more potent) with TNP2 of 0.0693. In the experiment with TNKS, TTGCATGAACATCAGCACCATG registered a sensor-assay potency score (higher = more potent) of -0.893.

As to TTTTGTGGCGCTTTGGTGGTGG, the sensor-assay potency score (higher = more potent) with TNP2 was found to be 0.492.

Turning to TTTCATTAACATTTGCTCCTTT, the sensor-assay potency score (higher = more potent) with TNKS turned out to be 0.974.

In the experiment with TNK1, TTTGAAGGTGCGACCATTCTGG showed a sensor-assay potency score (higher = more potent) of 0.416. In the experiment with TNPO2, TTTGAGCAGCTGCAGGACCTGC yielded a sensor-assay potency score (higher = more potent) of -1.11.

In turn, TGGACTAGTGTTGGGACTCTGG had a sensor-assay potency score (higher = more potent) with TNP2 of -0.968. In the experiment with TNK1, TTTGCCTTCTTTCTGTCTCCAT came in with a sensor-assay potency score (higher = more potent) of -0.221. In the case of TTCTTTCTGTTCTTGGGGCAGC, the sensor-assay potency score (higher = more potent) with TNP2 was -0.411. As to TTTAATAGCAGCTTCATGCAGA, the sensor-assay potency score (higher = more potent) with TNKS turned out to be 0.637. Sequence TATACTTTATTAGTAGAGCTGC yielded a sensor-assay potency score (higher = more potent) in the experiment with TNKS2 of 0.192. For the sequence TTATGCTAAAATCTACTCCTGG, the sensor-assay potency score (higher = more potent) with TNKS2 was 0.0124.
